PubChem BioAssay (NCI)
About 83,000 compounds went through this panel and 20% of them were active in at least one assay; those are over-represented in the sample as a whole.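 Interpretation: 100, growth as untreated; towards 0, rising growth inhibition; 0, no net growth; 0 to -100, cell death. Compounds scoring below 10 were considered active.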 Unmarked numbers belong to inactive results. The source made the active and inactive calls.

Key:
Assay in all cases: NCI-60 one-dose screen, 48 h (100 = growth as untreated, 0 = no growth, -100 = all killed)
Conditions in all cases: 10 µM unless noted
NCI-H23 lung = tested on: NCI-H23 lung
NCI-H226 lung = tested on: NCI-H226 lung
NCI-H322M lung = tested on: NCI-H322M lung
HOP-62 NSCLC = tested on: HOP-62 NSCLC
NCI-H460 lung = tested on: NCI-H460 lung
HOP-92 NSCLC = tested on: HOP-92 NSCLC
NCI-H522 lung = tested on: NCI-H522 lung
A549/ATCC NSCLC = tested on: A549/ATCC NSCLC
786-0 renal = tested on: 786-0 renal
COLO 205 colon = tested on: COLO 205 colon

SMILES	growth (NCI-H23 lung)	growth (NCI-H226 lung)	growth (NCI-H322M lung)	growth (HOP-62 NSCLC)	growth (NCI-H460 lung)	growth (HOP-92 NSCLC)	growth (NCI-H522 lung)	growth (A549/ATCC NSCLC)	growth (786-0 renal)	growth (COLO 205 colon) [%]
CCN(CC)c1ccc(C(=O)c2ccccc2)cc1	96.4%	87.9%	97.9%	91.2%	104%	89.6%	87.2%	89.4%	103%	
OCc1cnc2ccccc2c1NC1CCCCCC1	77.4%	80.4%	89.3%	95.8%	93.1%	83.6%	61.7%	84.6%	101%	
COc1ccc2[nH]c(O)c(/C=c3/cc4c(c(-c5ccc(F)cc5)n3)=Nc3ccccc3-4)c2c1	67.9%	76.3%	94%	95.5%	41.5%	66.7%	68.5%	75.8%	97.6%	
O=C1C=CC(=O)N1c1cccc(Cl)c1	103%	107%	121%	101%	111%	76%	69.9%	93%	105%	
NC(=NCCCOc1ccc(F)cc1)Nc1ccc(I)cc1	65.5%	93.7%	88%	80.4%	81.8%	69.8%	56.9%	70.4%	72.9%	
COc1cc(/C=C/c2cc(O)c(C(C)=O)c(O)c2)cc2c1O[C@]1(C)CC[C@@H](O)C(C)(C)[C@H]1C2	73.6%	89%	76.2%	52.7%	76.3%	95.5%	79%	81.4%	7.29% (active)	
S=c1cc(S)c2cc(Br)ccc2[nH]1	81.5%	83.9%	91.1%	85.9%	99.4%	88.5%	68.1%	89.5%	104%	
COCCCN1CC(O)=C(c2nc(-c3ccc(C)cc3)cs2)C1=N	96%	96.3%	97.3%	91.6%	153%	147%	106%	85.4%	94.8%	
CC1(C)CC(=O)C2=C(C1)N(c1ccc(F)cc1F)C(N)=C(C#N)C2c1cc(Br)ccc1F (stereo not drawn)	86.7%	103%	95.4%	89.9%	95%	119%	80.7%	79.3%	98.6%	
COC(=O)C1=C(C(=O)ON)[C@@H]2C=C[C@@]1([C@@H](Cc1ccccc1)Nc1ccccc1)O2	90.6%	105%	99.5%	102%	107%	63.1%	-74.7% (active)	92.9%	101%	
CN1C(=O)NC(c2ccc3c(c2)OCO3)C=C1c1ccccc1 (stereo not drawn)	96.3%	103%	92.4%	91.3%	97.6%	93.9%	80%	91.1%	83%	
CC/C(=C\c1ccc(OC)cc1)C(=O)c1ccc(OC)cc1	86.4%	93.7%	92.5%	86.8%	102%	85.2%	74.3%	123%	97.3%	
COc1ccc(CCn2cncc2-c2c[nH]c3ccccc23)cc1	82%	81.3%	92.8%	72.8%	92.5%	60.7%	83.7%	99.2%		
C=CC(=O)N[C@@H](/C=C/C(=O)OCC)Cc1ccc(-c2cc(Cl)cc(Cl)c2)cc1	15.6%	10.8%	58.9%	36%	9.25% (active)	14.8%	3.13% (active)	11.6%	11.8%	
Cc1ccccc1NS(=O)(=O)c1cccc(C(=O)Nc2ccc(Br)cc2)c1	18.5% [25 µM]	29.1% [25 µM]	64.2% [25 µM]	80.7% [25 µM]	35.8% [25 µM]	21.1% [25 µM]	39.6% [25 µM]	38.1% [25 µM]	53.6% [25 µM]	
O=C(c1nc2ccccc2[nH]1)C1C(c2ccc(Br)cc2)C2CC3CCCC[C@H]3N2[C@@]12C(=O)Nc1cc(Cl)ccc12 (stereo partly drawn)	54.5%	51.8%	56.1%	62.4%	16.8%	52.1%	59.1%	33%	42%	21.8
CCNc1nc2cc(Nc3ccnc4cc(Cl)ccc34)ccc2o1	66.9%	79.6%	92.9%	75%	58%	56.8%	61.9%	67.7%	81.7%	
CCCCCCCC(=O)OCC/C=C/C1OC1C1OC(=O)/C=C\C=C\C(=O)N(C(C)=O)C(=O)/C=C(/C)CCC2OC2C1OC(=O)NC(C)=O (stereo not drawn)	84.6%	81.1%	111%	79.8%	82.4%	53.3%	57.1%	95.1%	21.3%	62.3
O=C(/C=C(O)/C=C/c1ccc(SC(F)(F)F)cc1)/C=C/c1ccc(SC(F)(F)F)cc1	83.2%	100%	102%	101%	91.1%	93%	93.7%	95.4%	87.2%	
COc1cc(C2C3CC4CCCC[C@H]4N3[C@@]3(C(=O)Nc4cc(Cl)ccc43)C2C(=O)c2nc3ccccc3[nH]2)cc(OC)c1OC (stereo partly drawn)	75.1%	76.1%	88.3%	90.1%	42%	64.2%	68.2%	43.3%	67%	
COc1cc2oc(-c3cccc(C(=O)Nc4ccc(Br)cc4)c3)cc(=O)c2c(OC)c1OC	77.7%	10.7%	62.4%	58%	36.2%	50.9%	60.9%	52.3%	67.4%	
C=C1C(=O)O[C@H]2[C@H]1CC/C(CNC(=O)/C=C/c1cccc(OC)c1)=C\CC[C@@]1(C)O[C@@H]21	64.4%	73.6%	72.6%	68.7%	76%	-31.7% (active)	-69.4% (active)	47.2%	-59.2% (active)	
CCCCNC(=O)Oc1ccc(/C(=C(\C)c2ccccc2)c2ccc(OCCN3CCCCC3)cc2)cc1	67.9%	86.8%	75.3%	77.9%	40.5%	68.1%	73.1%	57.8%	27.1%	
O=C1Nc2cc(-c3ccc(NC(=O)c4ccccc4)cc3)ccc2/C1=C/c1ccc[nH]1	66.7%	90.6%	94.1%	104%	83.4%	115%	92.2%	103%	107%	
CC(=O)Nc1ccc(-c2ccc3c(c2)NC(=O)/C3=C\c2ccc[nH]2)cc1	52.5%	85.8%	64.5%	95.7%	50.1%	130%	59.3%	92.4%	99.3%	
O=[N+]([O-])CC(c1ccccc1F)c1c[nH]c2ccccc12 (stereo not drawn)	82.5%	81.9%	96%	69%	94.8%	80.9%	23.2%	70%	87.7%	
CC(=O)N1N=C(c2ccc(-n3ccc(C(F)(F)F)n3)c(F)c2)CC1c1ccc[nH]1 (stereo not drawn)	100%	106%	110%	112%	103%	130%	77.2%	104%	102%	
O=S(=O)(NCCNc1nccc(-c2c(-c3cccc(O)c3)nc3occn23)n1)c1ccc(C(F)(F)F)cc1	102%	106%	108%	107%	94.9%	92.6%	94.6%	94.8%	101%	
